Tau fibril ThT: qHTS for Inhibitors of Tau Fibril Formation, Thioflavin T Binding. recombinant tau K18 P301L, heparin-induced fibrillization, ThT fluorescence. 270,000 compounds, 2.1% hits. Potency, µM (titrated, usually from 57.4 µM), most hits filed as inhibitors; also: nearly all actives have a fitted effect of over 55% in size
Target sequence (P10636 561-689 P618L limits assumed): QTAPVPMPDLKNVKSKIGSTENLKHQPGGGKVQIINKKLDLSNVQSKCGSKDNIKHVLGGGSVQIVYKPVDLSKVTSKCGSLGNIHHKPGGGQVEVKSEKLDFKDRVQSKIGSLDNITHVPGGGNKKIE
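Aggregation was driven by heparin (20 uM final) acting on recombinant tau […] bearing P301L in 100 mM sodium acetate pH 7; fibrils were detected with Thioflavin T.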
Tau fluor counter: Counterscreen qHTS for Inhibitors of Tau Fibril Formation, Fluorescence Polarization. tau K18 P301L Alexa594 fluorescence, heparin fibrillization. Potency, µM (doses to about 57.7 µM). 280,000 compounds, 0.93% hits. AID 1463, 2008; also: nearly all actives have a fitted effect of over 55% in size
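Human tau K18 P301L (15 uM unlabeled, 0.24 uM Alexa 594-labeled) in 100 mM sodium acetate pH 7 with 20 uM heparin, 6 hr at 37 C. ThT 30 uM added, 1 hr ambient; Alexa 594 FP and total fluorescence read at 555/632 nm.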
FBPA coupling cs: qHTS Assay for Inhibitors of Fructose-1,6-bisphosphate Aldolase from Giardia Lamblia: Coupling assay counterscreen; coupling enzyme system counterscreen, AmpLite Red fluorescence; activity change, negative = inhibition, % at 58.2 µM, hits read low; 290,000 compounds, 0.67% hits; AID 2472, 2010; in the data active = activity change below about -30%
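Activity here indicates interference with the coupling reaction, not aldolase inhibition. Compounds at 57.5 uM final met coupling enzymes for 10 min at RT; substrate and AmpLite Red detection followed, with a 525/598 nm fluorescence read after 20 min.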
Tau fibril FP: qHTS for Inhibitors of Tau Fibril Formation, Fluorescence Polarization | Microtubule-associated protein tau (Homo sapiens), P10636 | K18 P301L tau heparin fibrillization, Alexa594 FP, 6 h | Potency, µM (doses to about 57.7 µM), usual class: inhibitors | 280,000 compounds, 0.39% hits; also: nearly all actives have a fitted effect of over 55% in size
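FP of Alexa 594-tau after heparin (20 uM) induction. Substrate: human K18 P301L, 15 uM unlabeled, 0.24 uM labeled. Buffer 100 mM sodium acetate pH 7. 6 hr, 37 C.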
Each line names hits and unclear results; the compound was inactive in the other large screens; ! = a repeat was not active; [ ] = remark or other dose. The list is not random: actives were taken first. Their share in the collection is about 2.7%. Unless noted, calls follow the shape of the dose curve; as a rule, active = well fitted curve in the direction sought with a large enough effect; inconclusive = small, poorly fitted or top-dose-only effect, or another doubt; inactive = no such curve, though single readings can be large; an effect the other way counts as inactive or inconclusive.

Cc1ccc2nc(-c3ccc(NC(=S)NC4CC(C)(C)NC(C)(C)C4)cc3)sc2c1	Tau fibril ThT inconclusive, Tau fluor counter 7.9µM[quencher], Tau fibril FP 11µM
O=S(=O)(c1ccc(NC(=S)Nc2ccccc2)cc1)N1CCOCC1	none
CCOc1ccc(N=Nc2c(C)noc2C)cc1	Tau fibril ThT 16µM
Cc1ccc(C)c(NC(=S)Nc2cccnc2)c1	none
N=C1/C(=C\c2coc3ccccc3c2=O)C(=O)N=C2SC(c3ccncc3)=NN12	Tau fibril ThT 12.6µM, Tau fibril FP inconclusive
S=c1[nH]nc(-c2cc(-c3ccco3)[nH]n2)n1-c1ccccc1Cl	Tau fibril ThT 20µM, Tau fluor counter inconclusive, Tau fibril FP inconclusive
CCC(=O)Nc1ccc(S(=O)(=O)NCc2ccc3c(c2)CCN3C(=O)c2ccc(C)cc2)cc1	none (no result: FBPA coupling cs)
CC(C)(C)N1C(=O)[C@@H]2[C@H]3C(=CC[C@H]2C1=O)C(=O)[C@H]1O[C@H]1[C@H]3O	Tau fibril ThT inconclusive, Tau fibril FP inconclusive
CNc1nc(C)c([N+](=O)[O-])c(Nc2ccc(OC)cc2)n1	none (no result: Tau fibril ThT, Tau fluor counter, Tau fibril FP)
CSc1ccccc1N=Cc1nc(-c2ccccc2)oc1O	Tau fibril ThT 20µM, Tau fluor counter inconclusive
COc1ccc2c(c1)CC(NC(=O)Nc1cc(Cl)ccc1OC)CO2 (stereo not drawn)	Tau fluor counter inconclusive, Tau fibril FP inconclusive (no result: FBPA coupling cs)
COc1cccc(-c2cc(=O)[nH][nH]2)c1	none
O=C(Nc1ccc(N2CCCC2)c(Cl)c1)c1ccc([N+](=O)[O-])o1	Tau fibril ThT 8.9µM, Tau fluor counter 14µM[quencher]
N#Cc1c(N)sc(=S)c2c1CCCCC2	Tau fibril ThT 13µM, Tau fluor counter inconclusive, FBPA coupling cs -33, Tau fibril FP inconclusive
O=C(/C=C/C(=O)Oc1ccccc1C(=O)O)Oc1ccccc1C(=O)O	Tau fibril ThT 25µM, Tau fibril FP 25µM
O=C(O)c1cc2c([nH]c1=O)CCCC2	none
COc1ccc(NC(=O)C2CCCN(S(=O)(=O)c3ccc(Br)s3)C2)cc1 (stereo not drawn)	Tau fluor counter inconclusive, Tau fibril FP inconclusive (no result: FBPA coupling cs)
CCCCCn1c(C)c2c(OCC)cccc(=O)c2c1C	none (no result: Tau fibril ThT)
COc1cc(/C=C2/SC(=Nc3ccc(O)cc3)NC2=O)ccc1O	Tau fibril ThT 4.5µM, Tau fluor counter inconclusive, Tau fibril FP inconclusive
CCOC(=O)CSc1nc(N)c(C#N)c(-c2ccc(OCC)cc2)c1C#N	none
CCOC(=O)c1ccc(NC(=O)Cn2c(=O)cc(C)c3c(C)nn(-c4ccc(CC)cc4)c32)cc1	none (no result: FBPA coupling cs)
COc1ccc(N2CSC3=C(C#N)C(c4cccc(OC)c4OC)CC(=O)N3C2)cc1 (stereo not drawn)	Tau fibril ThT 18µM, Tau fibril FP inconclusive
Cc1oc(-c2ccc(C(=O)Nc3cccc(C(F)(F)F)c3)cc2)nc1CSc1ccccc1	Tau fluor counter inconclusive, Tau fibril FP 14µM (no result: FBPA coupling cs)
CCN1CCN(c2cc(C)c3cc(NC(=O)/C=C/c4cccc(OC)c4OC)ccc3n2)CC1	Tau fibril ThT 3.2µM, Tau fluor counter 18µM[quencher] (no result: FBPA coupling cs)
CCOc1ccc(C(=O)Nc2ccc(C(=O)OCc3cc(=O)n4c(C)csc4n3)cc2)cc1	none (no result: FBPA coupling cs)
Cc1ccc([N+](=O)[O-])cc1NC(=O)c1ccc2c(c1)OCO2	none
COc1cccc(-c2nc3c(c(SCc4ccccc4Cl)n2)Cc2c(CO)cnc(C)c2O3)c1	none (no result: FBPA coupling cs)
O=C(CSc1nc2ccsc2c(=O)n1Cc1ccccc1Cl)NCc1ccc(F)cc1	none (no result: FBPA coupling cs)
COc1ccccc1NC(c1ccc(Cl)cc1)c1nnc(-c2cccc(F)c2)o1 (stereo not drawn)	none (no result: FBPA coupling cs)
CCOc1cc(CNc2ccc(O)cc2)cc(Br)c1OCc1ccccc1F	Tau fibril ThT 25µM, Tau fluor counter 13µM[quencher], FBPA coupling cs -56, Tau fibril FP inconclusive
O=C(Nc1nnc(S(=O)(=O)N2CCCCCC2)s1)c1ccccc1F	Tau fibril ThT inconclusive
NC(=NCCc1c[nH]c2ccccc12)NS(=O)(=O)c1ccc2ccccc2c1	FBPA coupling cs -36
Cc1ccc(N=N/C(=C\O)C(=O)c2ccncc2)cc1	Tau fibril ThT 28µM
O=C(Nc1nc2c(s1)CCc1ccccc1-2)c1cccs1	Tau fibril ThT inconclusive, Tau fluor counter inconclusive
Cc1ccc(CNC(=O)COc2ccc(C)nc2[N+](=O)[O-])cc1	none
COc1ccc2nc3ccccc3nc2c1N	Tau fibril ThT 10µM, Tau fluor counter inconclusive, Tau fibril FP inconclusive
NNc1nc2ccc(F)cc2s1	Tau fibril ThT 25µM, Tau fluor counter 18µM[quencher], Tau fibril FP inconclusive
COc1ccc(NC(=O)CCn2cccn2)cc1OC	none (no result: FBPA coupling cs)
Cc1ccc(S(=O)(=O)Oc2cccc(/C=N/Nc3ccc(C(=O)O)cc3)c2)cc1	Tau fluor counter inconclusive, FBPA coupling cs -41
Cc1cc(C)c2c(CC(=O)Nc3ccc(S(=O)(=O)N4CCCC(C)C4)cc3)coc2c1 (stereo not drawn)	Tau fluor counter inconclusive, Tau fibril FP 14.1µM (no result: FBPA coupling cs)
Cc1ccc(/C=N/NC(=O)c2nnn(-c3nonc3N)c2-c2ccc3c(c2)OCO3)s1	none (no result: Tau fibril ThT, Tau fluor counter, Tau fibril FP)
Cc1ccccc1NS(=O)(=O)c1ccc2[nH]c3c(c2c1)CCCCC3	Tau fluor counter 14µM[quencher] (no result: FBPA coupling cs)
Cc1nn2c(=O)cc(COc3ccc(/C=C(\C#N)C(=O)Nc4ccc(F)cc4)cc3)nc2s1	Tau fibril ThT inconclusive (no result: FBPA coupling cs)
COc1ccc(-c2nnc3n2N=C(c2c(OC)cccc2OC)CS3)c(OC)c1	none (no result: Tau fibril ThT, Tau fluor counter, Tau fibril FP)
CC(=O)Nc1ccc(NC(=O)c2ccc3c(c2)N(Cc2cccc(Cl)c2)C(=O)c2ccccc2S3(=O)=O)cc1	Tau fluor counter inconclusive, Tau fibril FP 16µM (no result: FBPA coupling cs)
C=CCN1CCN(C(c2ccc(OC)c(OC)c2)c2nnnn2C(C)(C)C)CC1 (stereo not drawn)	FBPA coupling cs -72
COc1ccc(NC2=C(c3ccccc3)C(=O)c3ccccc32)cc1Cl	Tau fluor counter inconclusive (no result: FBPA coupling cs)
C[C@@](N)(C(=O)O)c1ccc(S(=O)(=O)O)cc1	none
O=C(COc1ccc(Cl)cc1)OCc1csc(Nc2ccccc2)n1	Tau fibril ThT inconclusive, Tau fluor counter 14.1µM[quencher]
O=S(=O)(c1ccc2[nH]c3c(c2c1)CCCCC3)N1CCN(c2cccc(Cl)c2)CC1	Tau fluor counter inconclusive (no result: FBPA coupling cs)
Cc1cc([N+](=O)[O-])cc(/C=N\NC(=O)C2COc3ccccc3O2)c1O (stereo not drawn)	Tau fibril ThT 13µM, Tau fluor counter inconclusive
Cn1c(-c2c(N)n(C3CCCC3)c3nc4ccccc4nc23)nc2ccccc21	Tau fibril ThT inconclusive, Tau fluor counter inconclusive
N#C/C(=C\c1ccc(O)c([N+](=O)[O-])c1)C(=O)NCc1ccccc1	Tau fibril ThT 16µM
COc1cc(/C=C2\COC/C(=C\c3ccc(O)c(OC)c3)C2=O)ccc1O	Tau fibril ThT 10µM, Tau fluor counter inconclusive, Tau fibril FP inconclusive
Fc1ccc(Nc2nc(SCc3ccc(Cl)cc3)nc3ccccc23)cc1	Tau fibril ThT inconclusive, Tau fluor counter inconclusive, Tau fibril FP 7.9µM (no result: FBPA coupling cs)
CN(Cc1ccccc1)S(=O)(=O)c1ccc2[nH]c3c(c2c1)CCCCC3	Tau fluor counter 3.5µM[quencher], Tau fibril FP inconclusive (no result: FBPA coupling cs)
COc1ccc(NC(=O)Cc2cccc(F)c2)cc1S(=O)(=O)Nc1ccccc1Cl	Tau fluor counter 14µM[quencher], Tau fibril FP inconclusive (no result: Tau fibril ThT)

Assay outcomes deposited in PubChem by National Center for Advancing Translational Sciences (NCATS).
